Source: PubChem BioAssay (several laboratories)
APOBEC3A inh: human APOBEC3A DNA deaminase inhibition; P31941; 0.41% of 330,000 active; recombinant A3A, FAM/TAMRA ssDNA deamination fluorescence; AID 493011; inhibition, % at 20 µM;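 active means at least 40% inhibition at 20 µM here, with at most 30% in a related deaminase screen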;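 further: plate controls were A3A with DMSO for no effect and wells lacking A3A enzyme for full effect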
Target sequence (P31941 whole entry, looked up): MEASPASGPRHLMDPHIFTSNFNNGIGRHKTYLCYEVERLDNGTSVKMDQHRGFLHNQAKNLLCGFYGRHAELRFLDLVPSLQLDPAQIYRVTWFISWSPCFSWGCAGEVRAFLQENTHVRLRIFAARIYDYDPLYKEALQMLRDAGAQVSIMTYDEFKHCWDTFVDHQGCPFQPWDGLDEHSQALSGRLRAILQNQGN
ALR H2O2 inh: blocks human ALR sulfhydryl oxidase activity; P55789; purified ALR, DTT oxidation, H2O2 HRP-luminol luminescence; inhibition, % (no concentration beside the values); 3.8% of 290,000 active;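 active means mean replicate inhibition above about 79%, with every replicate also reaching it, limit read from the data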
Target sequence (P55789 whole entry, looked up): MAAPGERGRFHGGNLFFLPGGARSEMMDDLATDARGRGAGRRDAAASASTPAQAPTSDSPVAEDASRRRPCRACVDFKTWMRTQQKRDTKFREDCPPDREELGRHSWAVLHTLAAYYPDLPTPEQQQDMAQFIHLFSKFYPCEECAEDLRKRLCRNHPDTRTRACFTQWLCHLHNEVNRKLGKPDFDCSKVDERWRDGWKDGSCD
PHOSPHO1 inh: inhibitors of human PHOSPHO1 phosphatase | recombinant PHOSPHO1, absorbance phosphatase assay | 1.1% of 290,000 active | AID 1565 | Q8TCT1 | inhibition, % at 13.3 µM; in the data active means inhibition above about 60%
aDG glyco act: alpha-DG glycosylation activation. Pro5-aDG cells, alpha-DG glycosylation AlphaScreen (IIH6); 0% Pro5, 100% B10-LARGE cell signal. 0.22% of 360,000 active. AID 624168. activation, % at 10 µM;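 active means activation of at least 8% versus controls, or a plate z-score of at least 8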;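 further: Pro5 are CHO cells carrying HIG-tagged alpha-DG that lacks glycosylation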
rCAG RNA binder: molecules binding r(CAG) RNA repeats | r(CAG) RNA repeat, TO-PRO-1 dye displacement fluorescence | inhibition, % at 3 µM | 1.3% of 370,000 active | AID 651821;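 active means inhibition above the plate cutoff, the mean of all test compounds on that plate plus 3 SD, cut at about 35% in these data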;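 further: 0% = DMSO alone and 100% = 100 µM mitoxantrone as full dye displacement; higher means more dye released from RNA so lower well fluorescence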
A3G deaminase: APOBEC3G (human) deaminase inhibition; Q9HC16; recombinant A3G, ssDNA deamination FAM/TAMRA fluorescence; inhibition, % at 20 µM; 0.28% of 330,000 active; AID 493012;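 active means inhibition of at least 40% at 20 µM, with no more than 30% in the related APOBEC3A deaminase screen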;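 further: plate controls were DMSO wells with A3G for no effect and wells lacking A3G enzyme for full effect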
Starred values were filed as active, the others as inactive; . = no result given. In the library only some 5.4% were active in any assay of this set; here they are far more common.

SMILES	APOBEC3A inh	ALR H2O2 inh	PHOSPHO1 inh	aDG glyco act	rCAG RNA binder	A3G deaminase
C[C@@H]1CN([C@@H](C)CO)C(=O)CCCn2cc(nn2)CO[C@H]1CN(C)C(=O)Nc1cccc(Oc2ccccn2)c1	.	.	.	.	-2.7	.
CCCCCCCCNS(=O)(=O)CC1NCc2cc(F)ccc21 (configuration not stated)	.	.	.	.	6.5	.
Cc1ccc(OCc2nnc(SCC(=O)Nc3ccc4c(c3)OCO4)n2Cc2ccco2)cc1	.	.	.	.	2.4	.
Cc1onc(-c2ccccc2)c1C(=O)NN=Cc1cc(Cl)cc(Cl)c1O	.	.	.	.	29.3	.
CN1CC[C@@H]2CN(S(=O)(=O)c3ccccc3)[C@H](c3ccccc3Br)C[C@@H]21	.	.	.	.	1.1	.
CCOC(=O)[C@]12CCCCC/C=C\1N(Cc1ccc(OC)cc1)C(=O)[C@H]2CC(=O)N1CCC(c2ccccc2)CC1	.	.	.	.	5.6	.
Cc1nc2nc(SCc3ccc([N+](=O)[O-])cc3)[nH]c2cc1Br	-2.3	-10.8	37.1	0.1	3.6	-7.6
Cc1oc(-c2ccc(Cl)cc2)nc1CS(=O)CC(=O)NCCCN1CCCC(C)C1 (configuration not stated)	-0.5	99.0*	15.4	-0.2	-3.9	-3.4
COc1cc(Cc2ccc(N)c(OC)c2)ccc1N	0.6	98.3*	-7.4	-0.2	2.0	-1.8
CSc1nnc2c(n1)c(C)nn2-c1cccc(C)c1	6.9	95.0*	5.1	-0.2	3.4	0.4
Cc1cccn2c(=O)nc(SCC(=O)N3CCOCC3)nc12	-1.1	3.4	.	0.3	0.7	-1.2
Cc1cccc(NC(=S)NNC(=O)c2csc3c2CCC(C)C3)c1 (configuration not stated)	-1.5	.	30.7	-0.1	28.3	0.3
O=c1c2cc3cc(Cl)ccc3nc2ncn1N1CCCCC1	.	.	.	.	2.2	.
CC1(C(=O)NS(=O)(=O)c2ccccc2)CCN1C(=O)CC(c1ccccc1)c1ccccc1 (configuration not stated)	.	.	.	-0.1	30.8	.
CCN(CC)CCNC(=O)c1nn(-c2ccc(Cl)cc2)c2c1CCc1cc(OC)ccc1-2	.	.	.	3.8	6.4	.
CCNC(=O)C1CCCN(C(=O)c2ccc(C(=O)OC)cc2)CC1 (configuration not stated)	.	.	.	-0.2	1.3	.
CC(=O)c1cc(CC=C(C)C)c(O)cc1O	-3.0	83.5*	-7.5	-0.1	-0.5	-5.0
CCOC(=O)c1c(N)sc2c1C1CCN2CC1	-3.2	98.5*	31.2	-0.3	-2.2	-4.8
Cc1csc(NC(=O)Cc2coc3cc(C)c(C(C)C)cc23)n1	17.6	88.7*	40.6	0.1	3.7	-3.2
COc1cccc(O)c1CN1CCC(C(=O)Nc2ccc(Oc3cccnc3)cc2)CC1	1.1	17.0	9.0	0.7	-7.1	10.2
Cc1ccc(-c2c(NC(=O)c3ccccc3)nc3ncccn23)cc1	.	.	.	.	0.9	.
N#C/C(=C\c1cccnc1)c1nc2c(s1)CCCC2	-1.2	97.6*	31.7	0.8	-4.6	-1.3
Clc1nc2c(ccc3ccccc32)[nH]1	0.0	.	19.7	0.0	1.3	-6.2
Cc1ccc(C(=O)CSc2nn3c(=O)c(C(C)(C)C)nnc3s2)cc1	-0.8	98.3*	33.0	-0.1	-1.8	-5.5
CC(=O)C1=CCC(c2ccc(C)cc2)N(S(=O)(=O)c2ccc(Cl)cc2)C1 (configuration not stated)	.	.	.	0.2	3.8	.
SMILES	APOBEC3A inh	ALR H2O2 inh	PHOSPHO1 inh	aDG glyco act	rCAG RNA binder	A3G deaminase
COC(=O)c1cc2c(c3c4cc(OC)ccc4n(S(=O)(=O)c4ccc(OC)cc4)c13)C(=O)N(Cc1ccc(N(C)C)cc1)C2	.	.	.	.	12.1	.
O=C(NCc1ccccc1)C(c1ccncc1)N(C(=O)c1csnn1)C1CC1 (configuration not stated)	-2.3	-17.4	62.3*	-0.1	-1.7	-7.0
C=CC[n+]1c(C)csc1Nc1cccc(Br)c1	-4.0	97.4*	-2.1	0.0	-4.5	-9.0
CCC(Cc1ccccc1)OC(=O)c1ccccc1C(=O)O (configuration not stated)	.	.	.	0.1	4.3	.
CCOC(=O)Cn1cc(CN2CCS(=O)(=O)N(Cc3ccc(F)cc3)C(C(=O)OC)C2)nn1 (configuration not stated)	.	.	.	.	4.3	.
CCOC(=O)C(=O)NNc1ccccc1C	-3.2	98.4*	-10.7	0.0	3.4	-7.4
O=[N+]([O-])c1ccc(NNS(=O)(=O)c2cc(Cl)ccc2Cl)nc1	-2.5	99.5*	31.3	-0.1	9.2	-3.7
Cc1c2c(nc3ccccc13)CC(C)(C)CC2=O	-5.2	93.8*	8.2	-0.1	-2.9	-1.4
CN1C(=O)c2cc(NC(=O)Nc3ccccc3)ccc2OC[C@H]2O[C@@H](CC(=O)NC3Cc4ccccc4C3)CC[C@@H]21	.	.	.	.	10.4	.
COc1ccc(C(=O)Nc2cc(C(C)=O)c(C)oc2=O)cc1	-0.5	92.3*	36.7	-0.1	-1.0	-2.6
CCn1c(=O)cc(SCC(=O)NCc2ccc(C)o2)c2ccccc21	-2.6	97.8*	13.0	-0.3	-4.0	7.2
COc1ccc(NC(=O)CSc2nc3c(sc4ccccc43)c(=O)n2CCCN2CCCC2)cc1	6.6	99.0*	58.3	2.9	.	-3.7
CCCN(CCC)CCCNC(=O)C1CCN(S(=O)(=O)c2cccc3nsnc23)CC1	-3.3	1.9	42.0	0.0	-1.0	-5.3
CCN(CC)C(=O)CSc1nc2ccc(NC(=O)CSc3nccn3C)cc2s1	0.7	98.8*	5.3	-0.1	13.4	-0.6
COC(=O)N(C)C[C@H]1OCc2cn(nn2)CCCC(=O)N([C@H](C)CO)C[C@@H]1C	.	.	.	.	2.5	.
C=CCN=C1NC(c2ccc(Cl)cc2)C(C(=O)OC)=C(C)N1C (configuration not stated)	.	.	.	.	5.3	.
O=C(c1cccc(C(F)(F)F)c1)N1CC[C@H]2[C@H](CCCN2Cc2ccc(F)cc2)C1	.	.	.	.	-0.8	.
CN1C(=O)c2cc(NC(=O)C3CC3)ccc2OC[C@H]2O[C@@H](CC(=O)NC3CCC3)CC[C@@H]21	.	.	.	.	0.2	.
Cc1nc(S(=O)(=O)Nc2ccccc2C(=O)NCC2CC2)cn1C	1.0	-18.5	62.7*	-0.2	-1.5	-1.9
CCc1ccc(C=NN2CCN(Cc3ccc(C)cc3C)CC2)cc1	.	.	.	.	0.4	.
CCOC(=O)N1CCN(S(=O)(=O)c2ccc(C(=O)NNc3nc4ccc(Cl)cc4s3)cc2)CC1	-3.3	98.3*	-8.6	-0.3	.	-7.0
C=CCn1c(-c2ccccc2[N+](=O)[O-])n[nH]c1=S	-4.4	89.4*	-130.6	0.1	-1.7	9.7
Cc1cc(=O)oc2c3c(ccc12)OC/C3=N/N	1.3	-3.5	27.4	-0.1	40.7*	-3.1
COc1ccc(S(=O)(=O)N2CCN(CC(=O)c3ccc(O)c(O)c3)CC2)cc1	-3.2	98.9*	-27.5	0.1	9.8	-4.6
CC(C)n1c(=S)[nH]c2c1c(=O)[nH]c(=O)n2C	-7.0	12.9	62.0*	-0.3	-0.3	0.2
Nc1[nH]c(C(=O)c2ccccc2)c(-c2cccc3ccccc23)c1C(=O)NCc1ccc(F)c(F)c1	.	.	.	.	8.3	.
CN(C)/C(Cn1cncn1)=C1/N=C(c2ccccc2)OC1=O	-2.9	-0.2	-24.5	-0.4	-1.1	-6.1
CCn1nc(C)cc1-c1n[nH]c(=S)n1N	-19.6	1.3	101.6*	0.0	1.6	0.9
